IEC-6 tox-1: cytotoxicity in IEC-6 intestinal epithelial cells, primary screen, cytotoxicity control for KLF5 inhibitor project, cell-based, luminescence; IEC-6 cytotoxicity, luminescence viability; inhibition, % at 5 µM; 290,000 compounds, 0.78% hits; AID 1825, 2009
BaF3 parental: parental Ba/F3 cell viability inhibition, counter-screen for JAK2V617F inhibitor project, murine pro-B, CellTiter-Glo luminescence; inhibition, % at 5.6 µM; 220,000 compounds, 1.1% hits; CellTiter-Glo ATP luminescence; AID 1486, 2009;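 active = inhibition above a per-campaign cutoff, the mean inhibition of all tested compounds plus 3 SD, cut at about 27% in these data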
Ba/F3 V617F tox: reduced viability of JAK2V617F-dependent Ba/F3 cells, primary screen, JAK2V617F inhibitor project, cell-based, Ba/F3 EpoR-JAK2V617F, luminescence; ATP luminescence; 220,000 compounds, 1.1% hits; inhibition, % at 5.6 µM;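 active = inhibition above the campaign mean plus 3 SD over all tested compounds, cut at about 24% in these data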;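 note: cytokine-independent growth of Ba/F3 cells driven by EpoR plus mutant JAK2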
aSyn UTR inh: MLPCN primary screen, SNCA 5' untranslated region | inhibition, % (tested at 7.5 µM) | AID 1813, 2009 | 300,000 compounds, 0.82% hits | alpha-synuclein 5'UTR reporter, inhibitor activity; in the data active = inhibition above about 60%; inconclusive = no clear call, values can overlap the other calls;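 note: H4 neuroglioblastoma cells stably carrying SNCA 5'UTR luciferase fusion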
APP 5UTR inh: inhibitors of APP translation via 5'UTR reporter, primary screen, APP 5'UTR luciferase, SH-SY5Y cells; AID 1285, 2008; 190,000 compounds, 0.82% hits; inhibition, % at 2 µM; SH-SY5Y APP 5'UTR-luciferase reporter, luminescence;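 active = inhibition above a set limit, derived from the sample mean plus 3 SD, cut at about 45% in these data; inconclusive = one replicate passes the limit while the other fails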
KLF5 inhibitor: KLF5 expression inhibitors, primary screen, DLD-1 cells, luminescence | DLD-1 KLF5 promoter-luciferase reporter | inhibition, % at 5 µM | 290,000 compounds, 0.23% hits | AID 1700, 2009;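 active = inhibition above a per-plate limit of that plate's mean compound inhibition plus 3 SD, cut at about 60% in these data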;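 note: higher means less KLF5 promoter-driven luciferase light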
BaF3 tox 2: parental Ba/F3 cell viability inhibition, counter-screen for JAK2V617F inhibitor project, murine pro-B, CellTiter-Glo luminescence; shares compounds with Ba/F3 V617F tox; cells kept alive by added IL-3; inhibition, % at 5.6 µM; 580 compounds, 31% hits;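 active = cell growth inhibition above the hit limit set in the earlier mutant JAK2 cell screen, cut at about 27% in these data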
JAK2V617F confrm: viability loss in Ba/F3 EpoR-JAK2V617F cells, confirmation, JAK2V617F inhibitor project, cell-based, luminescence, triplicate | shares compounds with Ba/F3 V617F tox | CellTiter-Glo luminescence | inhibition, % at 5.6 µM | 580 compounds, 66% hits | AID 1521, 2009;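 active = mean inhibition above the hit cutoff derived in the earlier primary screen, cut at about 25% in these data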;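 note: higher means lower luminescence from reduced cell ATP and viability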
KLF5 confirm: KLF5 expression inhibitors, confirmation, DLD-1 cells, luminescence; 610 compounds, 79% hits; DLD-1 KLF5 promoter firefly luciferase reporter; shares compounds with KLF5 inhibitor; inhibition, % at 4 µM; AID 1834, 2009;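 active = inhibition above a set limit taken from the earlier primary screen, cut at about 63% in these data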
IEC-6 tox-2: cytotoxicity in rat IEC-6 cells, cytotoxicity control for KLF5 inhibitor project, cell-based, luminescence, triplicate; shares compounds with KLF5 inhibitor; IEC-6 rat intestinal cells, viability luminescence; inhibition, % at 4 µM; 610 compounds, 56% hits; AID 1905, 2009; in the data active = inhibition above about 23%;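 note: cells exposed to compounds for 48 hours before viability read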
IEC-6 cytotox cf: cytotoxic compounds in IEC-6 epithelial cells, confirmation, cytotoxicity control, cell-based, luminescence. shares compounds with IEC-6 tox-1. IEC-6 rat intestinal epithelial viability. inhibition, % at 5 µM. 1,900 compounds, 63% hits
Hits are given with their value; . = inactive; ? = inconclusive; / = no result given. In the library only some 2.2% were active in any assay of this set; here they are far more common. Cut-off read from the data, not from the text of the source, unless noted: active = inhibition above about 22%; inactive = the rest.

SMILES	IEC-6 tox-1	BaF3 parental	Ba/F3 V617F tox	aSyn UTR inh	APP 5UTR inh	KLF5 inhibitor	others
O=Cc1cn(Cc2ccccc2F)c2ccccc12	.	.	.	.	.	.
OC1/C(=C/c2ccccc2F)N2CCC1CC2 (centres undefined)	.	.	.	.	.	.
CC1CCCCC1NC(=O)CNC(=S)N1CC2CC(C1)c1cccc(=O)n1C2 (centres undefined)	.	/	/	.	/	.
CC(=O)O[C@@]12CO[C@@H]1C[C@@H](O)[C@@]1(C)C(=O)[C@H](O)C3=C(C)[C@@H](OC(=O)[C@H](O)[C@@H](NC(=O)c4ccccc4)c4ccccc4)C[C@@](O)([C@@H](OC(=O)c4ccccc4)C12)C3(C)C (some centres undefined)	90	/	/	113	/	76	KLF5 confirm=87;IEC-6 tox-2=72;IEC-6 cytotox cf=81
CC1CCCC(C)N1/N=C/c1c[nH]c2ccc(Br)cc12 (centres undefined)	.	.	.	.	.	.
CCCOc1ccc(C(=O)NC(=S)N2C[C@H]3C[C@H](C2)c2cccc(=O)n2C3)cc1	.	/	/	.	/	.
C[n+]1c(-c2ccccc2)c2cc(N)ccc2c2ccc(N)cc21	.	/	/	.	/	108	KLF5 confirm=86;IEC-6 tox-2=.
N#CC(C#N)=C(N)c1cccnc1	.	.	34	.	.	.	BaF3 tox 2=.;JAK2V617F confrm=.
CN1C(=O)C(=Cc2c(OCc3cnc(Cl)s3)ccc3ccccc23)C(=O)N(C)C1=O	.	.	.	.	.	.
CN1CC=C(c2c[nH]c3ccccc23)CC1	.	61	29	.	.	.
CC[C@@]1(O)C(=O)OCc2c1cc1n(c2=O)Cc2cc3c(NC(=O)CN)cccc3nc2-1	40.6	78.5	93.8	70.7	/	.	IEC-6 cytotox cf=25.6
CC1=CC2/C=C(\C)CCC(O)C(O)/C=C/C(=O)C23C(=O)NC(CC(C)C)C3C1C (centres undefined)	38.7	49.2	88.8	.	45.1	.	IEC-6 cytotox cf=29.3
COC(=O)c1ccc(C(C(=O)NC2CCCCC2)N(CCN2CCOCC2)C(=O)Cc2cccs2)cc1 (centres undefined)	.	.	.	.	.	.
O=c1[nH]c(=S)n(C2CC2)c(O)c1C=NCCc1ccccc1	.	.	.	.	/	.
CN1C2CCC1/C(=C/c1ccccn1)C(=O)/C2=C\c1ccccn1	59	103	100	/	95	.	IEC-6 cytotox cf=95
C[C@H]1[C@H](OC(=O)CCC(=O)NCc2ccc(C(=O)O)cc2)O[C@@H]2O[C@@]3(C)CC[C@H]4[C@H](C)CC[C@@H]1C24OO3	24	/	/	.	/	80	KLF5 confirm=84;IEC-6 tox-2=26;IEC-6 cytotox cf=.
CC(C(=O)c1c[nH]c2ccccc12)N1CCc2ccccc2C1 (centres undefined)	.	43	26	.	.	.
c1ccc2c(CNC3CCCCCC3)c[nH]c2c1	.	.	27	/	.	.	BaF3 tox 2=.;JAK2V617F confrm=38
CCCCCCC[n+]1ccc(-c2cc[n+](CCCCCCC)cc2)cc1	.	92.6	94.5	91.5	.	76.9	KLF5 confirm=62.8;IEC-6 tox-2=.
Cc1nn(Cc2ccccc2Cl)c(C)c1C(=O)OCC(=O)NC1CCCC(C)C1C (centres undefined)	.	.	76.0	.	.	.	BaF3 tox 2=.;JAK2V617F confrm=.
CCOc1ccc(N2C(=O)/C(=C/c3ccco3)C(=O)NC2=S)cc1	.	/	/	.	/	.
Cc1cccc(-n2c(O)c(/C=C/C=Nc3ccccc3)c(=O)[nH]c2=O)c1	.	.	.	.	.	.
Cc1cc(OC(C)C(=O)NCC(O)c2ccccc2)c2c3c(c(=O)oc2c1)CCCC3 (centres undefined)	.	/	/	.	/	.
CCCCCCCSc1cc(OC)c(CCNC)cc1OC	.	.	.	121.5	.	.
O=C(c1ccccc1F)c1cn(CC(=O)N2CCCCC2)c2ccccc12	.	.	49.5	.	.	.	BaF3 tox 2=.;JAK2V617F confrm=.
SMILES	IEC-6 tox-1	BaF3 parental	Ba/F3 V617F tox	aSyn UTR inh	APP 5UTR inh	KLF5 inhibitor	others
CC[C@@]1(O)C(=O)OCc2c1cc1n(c2=O)Cc2cc3ccccc3nc2-1	97.3	93.1	97.7	116.0	/	62.4	KLF5 confirm=94.0;IEC-6 tox-2=75.3;IEC-6 cytotox cf=72.4
C[C@@H]1O[C@@H](O[C@H]2C[C@@H](O)[C@]3(CO)[C@H]4[C@H](O)C[C@]5(C)[C@@H](C6COC(=O)C6)CC[C@]5(O)[C@@H]4CC[C@]3(O)C2)[C@H](O)[C@H](O)[C@H]1O (some centres undefined)	.	.	.	114.9	92.7	63.9	KLF5 confirm=70.7;IEC-6 tox-2=.
c1ccc2c(CN3CCCCCC3)c[nH]c2c1	.	.	62	.	.	.	BaF3 tox 2=.;JAK2V617F confrm=76
Cc1nn(Cc2ccccc2)c(Cl)c1C(=O)OCC(=O)NCC1CCCO1 (centres undefined)	.	.	.	.	.	.
CC12CC[C@H]3[C@@H](CCC4(O)C[C@H](O)CCC34/C=N/NC(=O)c3ccc(O)cc3)C1(O)CCC2C1=CC(=O)OC1 (some centres undefined)	.	.	.	.	/	.
CN1C(=O)C(=Cc2ccc(N(C)C)c([N+](=O)[O-])c2)C(=O)N(C)C1=O	.	.	.	.	.	.
Cc1nc2c(-c3ccccc3)c(C)nn2c(C)c1CCC(=O)N1CCC2(CC1)OCCO2	.	.	.	.	.	.
COC(=O)C1=C(c2cc3ccccc3o2)C[C@@H]2CC[C@H]1N2C(=O)N1CCCC1	/	/	/	.	/	/
COc1ccc(Cc2c(O)[nH]c(=O)[nH]c2=O)c(OC)c1	.	.	.	.	/	.
CCCCCSc1cc(OC)c(CCNC)cc1OC	.	.	.	.	.	.
CCOC(=O)c1nc2ccccc2c(=O)n1-c1cccc(C)c1	.	.	.	.	.	.
COC12C(COC(N)=O)C3=C(C(=O)C(C)=C(N)C3=O)N1CC1C2N1C (centres undefined)	.	.	29.4	.	/	.	BaF3 tox 2=50.3;JAK2V617F confrm=96.1
CC(=NCc1cccnc1)c1c(O)n(-c2ccc(Cl)cc2)c(=O)[nH]c1=O	.	.	.	.	/	.

High-throughput results from PubChem BioAssay.
